Test results reported in PubChem BioAssay (Tox21).
Records with an inconclusive call do not appear. Entries that show only a call come without a potency. The source holds several records for some structures; these can differ, active in one and inactive in another. Activity calls are given as the source filed them. Calls come from the whole dose curve; as a rule, active = well fitted cell-killing curve with a large enough effect in the repeat runs; inconclusive = weak or mixed curves; inactive = flat fitted curve, though single readings scatter.
Potency is the fitted concentration of half-maximal effect.

Test: qHTS assay to identify small molecule antagonists of the estrogen related receptor (ERR) signaling pathway from Tox21 library - cell viability counter screen (AID 1224834); note: nearly all actives have a fitted effect of over 30% in size
Settings: ERR reporter cells viability, CellTiter-Fluor, 17.5 h; series mostly up to 92.4 µM
Method in brief: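 ERR reporter cells were plated 6 h before compound addition, then exposed to test compounds in DMSO for 17.5 h at 37 C. Viability was read as CellTiter-Fluor fluorescence after a 30-minute incubation at 37 C.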
In the case of CON(C)C(=O)Nc1ccc(Cl)c(Cl)c1, the Potency was “inactive”. In the case of OCCN(CCO)CCO, the Potency was “inactive”. In the case of CC(C)C1(C)N=C(c2nc3ccccc3cc2C(=O)O)NC1=O (configuration not stated), the Potency was “inactive”. For Clc1cccc(Cl)c1Cl, the Potency was “inactive”. In the case of O=[N+]([O-])c1ccccc1, the Potency was “inactive”. With Cc1ccc(N)cc1Cl the Potency was “inactive”. With O=c1[nH]c(=O)[nH]c(=O)[nH]1 the Potency was “inactive”. With O=C(NC(=O)c1c(F)cccc1F)Nc1cc(Cl)c(OC(F)(F)C(F)C(F)(F)F)cc1Cl (configuration not stated) the Potency was “inactive”. With Cc1cc(Cl)ccc1O the Potency was “inactive”. With CN=C=S the Potency was “inactive”. In the case of CC(C)(C)OOC(=O)c1ccccc1, the Potency was “inactive”. For O=NN1CCCC1, the Potency was 45.3 µM (active) and inactive. In the case of CC(C)C#N, the Potency was “inactive”. In the case of C#CCN(C)[C@H](C)Cc1ccccc1, the Potency was “inactive”. In the case of c1ccc(-c2ccccc2)cc1, the Potency was “inactive”. For c1cc2c3c(cccc3c1)CC2, the Potency was “inactive”. With CNC(=O)Oc1ccccc1OC(C)C the Potency was “inactive”. For O=Cc1cccc(Oc2ccccc2)c1, the Potency was “inactive”. In the case of CC(C)(Cl)Cl, the Potency was “inactive”. In the case of NCC(O)c1ccc(O)cc1 (configuration not stated), the Potency was “inactive”. For C=CC(N)=O, the Potency was “inactive”. For BrCCBr, the Potency was “inactive”. In the case of Nc1ccccc1C(=O)O, the Potency was “inactive”. In the case of CN(C)CCO, the Potency was “inactive”. In the case of CC1C=[C-]C=C1.[C-]#[O+].[C-]#[O+].[C-]#[O+].[Mn], the Potency was “inactive”. With O=[N+]([O-])c1ccc([As](=O)(O)O)cc1 the Potency was “inactive”. For Clc1ccc(Cl)cc1, the Potency was “inactive”. In the case of C1CC2OC2CC1C1CO1 (configuration not stated), the Potency was “inactive”. In the case of Nc1ccc(Oc2ccc(N)cc2)cc1, the Potency was “inactive”. In the case of COCCl, the Potency was “inactive”. In the case of CC(C)OC(=O)Nc1ccccc1, the Potency was “inactive”. For CN(C)N=O, the Potency was “inactive”.
